Measurements as given in PubChem BioAssay (EPA / NIEHS).
Some compounds were tested as several samples or in several runs, with calls that do not always agree. Active and inactive are the calls of the source. The calls were made as follows: active = hit-call score of the fitted dose curve at least 0.9, where 1 is the maximum; inactive = score below 0.9.

target: Myc proto-oncogene protein (Homo sapiens) (UniProt P01106); test: ATG_Myc_CIS: Attagene CIS-FACTORIAL HepG2 Assay for human Myelocytomatosis (Myc) Proto-Oncogene Transcription Factor (AID 2282990); details: HepG2, Attagene cis-reporter transcription factor activity; actives raise or lower the signal
Sequence (P01106 whole entry, looked up): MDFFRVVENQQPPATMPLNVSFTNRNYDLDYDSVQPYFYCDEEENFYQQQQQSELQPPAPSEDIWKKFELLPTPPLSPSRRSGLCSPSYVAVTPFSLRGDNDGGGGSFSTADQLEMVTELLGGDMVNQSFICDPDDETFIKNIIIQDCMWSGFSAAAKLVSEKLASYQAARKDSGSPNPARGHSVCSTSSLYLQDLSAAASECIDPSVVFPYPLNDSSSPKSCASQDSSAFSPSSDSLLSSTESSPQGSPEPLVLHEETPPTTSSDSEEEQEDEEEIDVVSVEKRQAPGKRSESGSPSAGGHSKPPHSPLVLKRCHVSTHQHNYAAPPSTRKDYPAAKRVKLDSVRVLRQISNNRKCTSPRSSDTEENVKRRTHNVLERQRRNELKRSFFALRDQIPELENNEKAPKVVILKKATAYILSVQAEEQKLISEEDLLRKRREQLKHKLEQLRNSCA
In short: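 Multiplexed cis-reporter transcription in HepG2 cells after 24 h chemical treatment. Reporter mRNA measured by RT-PCR and capillary electrophoresis fluorescence; activity fitted bidirectionally against DMSO control.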

Row | Structure (SMILES) | outcome
1 | N#CN=C(N)N | inactive
2 | CCC(=O)C(CC(C)N(C)C)(c1ccccc1)c1ccccc1 (centres undefined) | inactive
3 | CCc1ccccc1C | inactive
4 | CCNc1nc(NC(C)(C)C)nc(SC)n1 | inactive
5 | CC(C)(C)CC(C)(C)c1ccc(O)cc1 | inactive
6 | CCOP(=S)(OCC)SCCS(=O)(=O)CC | inactive
7 | CC(=O)[O][Hg][c]1ccccc1 | inactive
8 | CCOP(OCC)OCC | inactive
9 | C=C(C)C#N | inactive
10 | Fc1ccc(C2(Cn3cncn3)OC2c2ccccc2Cl)cc1 (centres undefined) | inactive
11 | O=C(O)C(F)(F)C(F)(F)C(F)(F)C(F)(F)C(F)(F)C(F)(F)F | inactive
12 | CCC(C)(C)c1ccc(O)c(C(C)(C)CC)c1 | inactive
13 | CN(C)N=O | inactive
14 | CCN(CC)C(=O)Cl | inactive
15 | CC1(C)CCC(Cc2ccc(Cl)cc2)C1(O)Cn1cncn1 (centres undefined) | inactive
16 | O=C1CCCN1 | inactive
17 | CCCCP(CCCC)CCCC | inactive
18 | COS(=O)(=O)c1ccc(C)cc1 | inactive
19 | Clc1ccc(C2(Cn3cncn3)CC(Br)CO2)c(Cl)c1 (centres undefined) | inactive
20 | CC(=O)OC(c1ccccc1)C(Cl)(Cl)Cl (centres undefined) | inactive

Row | Structure (SMILES) | outcome
21 | CC(=[OH+])/C=C(/C)[O-].CC(=[OH+])/C=C(/C)[O-].CC(=[OH+])/C=C(/C)[O-].[Fe] | inactive
22 | CC(C)(c1ccccc1)c1ccc(O)c(C(C)(C)c2ccccc2)c1 | inactive
23 | c1cc[c]([Hg][c]2ccccc2)cc1 | inactive
24 | O=C(Cl)c1ccc(Cl)cc1 | inactive
25 | C[C@@H]1C[C@@H]([C@H](O)CC2CC(=O)NC(=O)C2)C(=O)[C@@H](C)C1 | inactive
26 | O=C1C2(Cl)C3(Cl)C4(Cl)C(Cl)(Cl)C5(Cl)C3(Cl)C1(Cl)C5(Cl)C24Cl (centres undefined) | inactive
27 | Cl/C=C\C[N+]12CN3CN(CN(C3)C1)C2 | inactive
28 | ClCc1cccnc1 | inactive
29 | ClC1(Cl)C2(Cl)C3(Cl)C4(Cl)C(Cl)(Cl)C5(Cl)C3(Cl)C1(Cl)C5(Cl)C24Cl (centres undefined) | inactive
30 | ClC1=C(Cl)[C@]2(Cl)[C@@H]3[C@@H](Cl)[C@@H](Cl)C[C@@H]3[C@@]1(Cl)C2(Cl)Cl | inactive
31 | CN(C)P(=O)(N(C)C)N(C)C | inactive
32 | CCN1CCC2(CC1)COc1cc3c(cc12)N(C(=O)c1ccc(-c2ccc(-c4nnc(C)o4)cc2C)cc1)CC3 | inactive
33 | O=C(O)C(F)(F)C(F)(F)C(F)(F)C(F)(F)C(F)(F)C(F)(F)C(F)(F)C(F)(F)C(F)(F)C(F)(F)F | inactive
34 | CC(C)c1ccc(CO)cc1 | inactive
35 | CCC(C)c1cccc(C(C)CC)c1O (centres undefined) | inactive
36 | O=C(c1ccccc1)C(Cl)Cl | inactive
37 | COC[C@H](C)N(C(=O)CCl)c1c(C)csc1C | inactive
38 | Oc1cccc2cccnc12 | inactive
39 | CC(C)C1CCC(Cc2ccc(Cl)cc2)C1(O)Cn1cncn1 (centres undefined) | inactive

tested on: not listed separately; test: ATG_NF_kB_CIS: Attagene CIS-FACTORIAL HepG2 Assay for human Nuclear Factor Kappa B (NF-kB) (AID 2282991); details: HepG2 Attagene cis-factorial NF-kB reporter mRNA; actives raise or lower the signal
In short: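 Transient MRTU transfection of human HepG2 liver cells → 24 h chemical exposure → total RNA, oligo(dT) RT → PCR, 6-FAM primer extension, HpaI digest 2 h 37 C → CE fragment analysis. Bidirectional fitting, DMSO negative control.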

Row | Structure (SMILES) | outcome | AC50
40 | N#CN=C(N)N | inactive | 
41 | CCc1ccccc1C | inactive | 
42 | CCNc1nc(NC(C)(C)C)nc(SC)n1 | inactive | 
43 | CC(C)(C)CC(C)(C)c1ccc(O)cc1 | inactive | 
44 | CCOP(=S)(OCC)SCCS(=O)(=O)CC | inactive | 
45 | CC(=O)[O][Hg][c]1ccccc1 | inactive | 
46 | CCOP(OCC)OCC | inactive | 
47 | Fc1ccc(C2(Cn3cncn3)OC2c2ccccc2Cl)cc1 (centres undefined) | inactive | 
48 | O=C(O)C(F)(F)C(F)(F)C(F)(F)C(F)(F)C(F)(F)C(F)(F)F | inactive | 
49 | CCC(C)(C)c1ccc(O)c(C(C)(C)CC)c1 | inactive | 
50 | CN(C)N=O | inactive | 
51 | CCN(CC)C(=O)Cl | inactive | 
52 | CC1(C)CCC(Cc2ccc(Cl)cc2)C1(O)Cn1cncn1 (centres undefined) | inactive | 
53 | O=C1CCCN1 | inactive | 
54 | CCCCP(CCCC)CCCC | inactive | 
55 | COS(=O)(=O)c1ccc(C)cc1 | inactive | 
56 | Clc1ccc(C2(Cn3cncn3)CC(Br)CO2)c(Cl)c1 (centres undefined) | inactive | 

Row | Structure (SMILES) | outcome | AC50
57 | CC(=[OH+])/C=C(/C)[O-].CC(=[OH+])/C=C(/C)[O-].CC(=[OH+])/C=C(/C)[O-].[Fe] | inactive | 
58 | CC(C)(c1ccccc1)c1ccc(O)c(C(C)(C)c2ccccc2)c1 |  | 8.81 µM (active)
59 | c1cc[c]([Hg][c]2ccccc2)cc1 | inactive | 
60 | O=C(Cl)c1ccc(Cl)cc1 | inactive | 
61 | C[C@@H]1C[C@@H]([C@H](O)CC2CC(=O)NC(=O)C2)C(=O)[C@@H](C)C1 |  | 17.9 µM (active) [middle of 4 runs]
62 | O=C1C2(Cl)C3(Cl)C4(Cl)C(Cl)(Cl)C5(Cl)C3(Cl)C1(Cl)C5(Cl)C24Cl (centres undefined) | inactive | 16.5 µM (active)
63 | Cl/C=C\C[N+]12CN3CN(CN(C3)C1)C2 |  | 53.6 µM (active)
64 | ClCc1cccnc1 | inactive | 
65 | ClC1=C(Cl)[C@]2(Cl)[C@@H]3[C@@H](Cl)[C@@H](Cl)C[C@@H]3[C@@]1(Cl)C2(Cl)Cl | inactive | 
66 | CCN1CCC2(CC1)COc1cc3c(cc12)N(C(=O)c1ccc(-c2ccc(-c4nnc(C)o4)cc2C)cc1)CC3 | inactive | 
67 | O=C(O)C(F)(F)C(F)(F)C(F)(F)C(F)(F)C(F)(F)C(F)(F)C(F)(F)C(F)(F)C(F)(F)C(F)(F)F | inactive | 95.5 µM (active)
68 | CC(C)c1ccc(CO)cc1 | inactive | 
69 | CCC(C)c1cccc(C(C)CC)c1O (centres undefined) | inactive | 
70 | O=C(c1ccccc1)C(Cl)Cl |  | 25.9 µM (active)
71 | COC[C@H](C)N(C(=O)CCl)c1c(C)csc1C | inactive | 
72 | CC(C)C1CCC(Cc2ccc(Cl)cc2)C1(O)Cn1cncn1 (centres undefined) | inactive | 
